Screening results: PubChem, National Center for Advancing Translational Sciences (NCATS)
In the library only some 4.2% were active in any assay of this set; here they are far more common.
SW480 rereplic – inducers of DNA re-replication in SW480 colon cancer cells | SW480 DNA re-replication, Hoechst DNA content imaging, 48 h | Potency, µM (doses to about 46.1 µM), most hits filed as activators | hit rate 1.8% among 340,000; further: nearly all actives have a fitted effect of over 55% in size
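Image-based read-out: total Hoechst fluorescence of nuclei (405 nm excitation, 500-530 nm emission), with hits raising the fraction of high-intensity nuclei. SW480 colon cells incubated 48 hr with compounds at 37 C.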
Integrin act MD – activates integrin-mediated alleviation for muscular dystrophy; alpha7betagal myoblasts, beta-gal FDG fluorescence, 48 h; Potency, µM (highest dose often 38.3 µM), most hits filed as activators; hit rate 0.064% among 350,000; AID 624291; further: nearly all actives have a fitted effect of over 60% in size
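alpha7betagal+/- myoblasts (passage 13, 250/well) treated 48 h at 37C with compounds at 1:260 dilution of DMSO stock. Lysed, then beta-galactosidase activity read as FDG fluorescence (ex 480/em 540) after 30 min, with pre-read for autofluorescence.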
MCF10A rerep – induces DNA re-replication in MCF 10a normal breast cells; MCF 10A DNA re-replication, Hoechst nuclear intensity, 48 h; Potency, µM (titrated, usually from 46.1 µM), usual class: activators; hit rate 2.9% among 350,000; AID 624296; further: nearly all actives have a fitted effect of over 50% in size
AT treatment – potential ataxia-telangiectasia treatments restoring KAP-1 phosphorylation; F2112 A-T fibroblasts, KAP-1 phosphorylation AlphaLISA; neocarzinostatin DNA damage 30 min before lysis; Potency, µM (doses to about 57.5 µM), most hits filed as activators; hit rate 0.19% among 320,000; AID 485349; further: nearly all actives have a fitted effect of over 45% in size
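hTERT-immortalized A-T patient fibroblasts (F2112), 500 cells/well in OPTI-MEM, 1% FBS, got compounds for 60 min, then NCS for 30 min at 37C. Lysates were then assayed for phospho-KAP-1 by AlphaLISA (anti-pKAP1 donor, anti-KAP1 acceptor beads), 6 hr at 25C.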
Mito fusion yeast – inhibitors of mitochondrial division or activators of mitochondrial fusion | S. cerevisiae fusion-defective mutant growth rescue, CellTiterGlo 48 h | AID 485298 | hit rate 0.23% among 320,000 | Potency, µM (highest dose often 46.1 µM), usual class: activators; further: nearly all actives have a fitted effect of over 45% in size
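Yeast fusion mutant, YPEG (non-fermentable carbon), compound, 48 h at 37C non-permissive; CellTiterGlo added, 10 min RT, luminescence read. Rescued growth = division inhibition.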
A number is an active result; . = inactive; ? = inconclusive; / = no result shown; [ ] = dose if it differs, or a comment. The call rests on the fitted dose curve; in most records, active means well fitted activation curve with a large enough effect; inconclusive means small, poorly fitted or top-dose-only effect; inactive means no such curve, though single readings can be large or run the other way.

SMILES	SW480 rereplic	Integrin act MD	MCF10A rerep	AT treatment	Mito fusion yeast
O=C(CSc1cccc2cccnc12)N/N=C/c1ccncc1	1.8µM	.	.	.	.
N#C/C(=C\C=C\c1ccccc1[N+](=O)[O-])C(=O)NCc1ccccc1	21µM	.	3.7µM	.	.
CC(C)CN(C(=O)COC(=O)C12CC3CC(CC(O)(C3)C1)C2)c1c(N)n(Cc2ccccc2)c(=O)[nH]c1=O	/	.	/	/	/
COc1ccc(N(C)S(=O)(=O)c2cccc3cccnc23)c(OC)c1	21µM	.	8.2µM	.	.
O=C(COC(=O)CNC(=O)c1ccccc1F)NCCC1=CCCCC1	.	.	.	.	.
CN1N=C2c3ccccc3CCCC2C1c1ccc(F)cc1 (stereo not given)	21µM	.	?	.	.
COc1ccc(-c2cc(COc3ccccc3)on2)cc1	.	10µM	.	.	.
O=C(NCc1ccc2c(c1)OCO2)C1CC(=O)N(CCc2ccc(F)cc2)C1 (stereo not given)	.	.	.	.	.
O=C1NC(=S)S/C1=C\c1ccc(SCc2ccco2)o1	.	.	.	.	?
CC[C@@]1(O)CC2CN(CCc3c([nH]c4ccccc34)[C@](C(=O)OC)(c3cc4c(cc3OC)N(C)C3[C@@](O)(C(=O)OC)C(OC(C)=O)[C@]5(CC)C=CCN6CC[C@@]43C65)C2)C1 (stereo not given in full)	0.67µM	/	?	/	/
CCc1nc(SCC(=O)N2CCN(c3ccccc3)CC2)c2oc3ccccc3c2n1	.	.	9.2µM	.	.
COC(=O)c1ccc(CSc2nnc(CS(=O)Cc3ccc(Br)cc3)n2-c2ccccc2)cc1 (stereo not given)	?	.	?	.	.
Cn1c(CCN2CCCC2)nc2cc(NS(=O)(=O)c3ccc(Cl)cc3)ccc21	21µM	?	?	.	.
COc1cc(C2c3cc4c(cc3OC(NNC(N)=O)C2C)OCO4)cc(OC)c1OC (stereo not given)	1.3µM	.	0.73µM	/	/
Cc1ccc2nc3nc(NCC4CCCO4)c(C(=O)NC4CCCCC4)cc3c(=O)n2c1 (stereo not given)	/	/	/	.	.
c1ccc(COc2ncnc3c2ncn3CCCNCC(c2ccccc2)c2ccccc2)cc1	/	.	/	/	/
COc1cc(/C=N/Nc2nc(C)nc3c2cnn3-c2ccccc2)ccc1O	15µM	.	?	.	.
Cc1cc(-n2c(SCC(=O)Nc3ccc(F)c(F)c3)nc3n[nH]c(C)c3c2=N)ccc1Cl	?	.	2.3µM	?	.
Cc1ccc(S(=O)(=O)c2cc3c(=O)n4cccc(C)c4nc3n(CC3CCCO3)c2=N)cc1 (stereo not given)	/	/	/	.	.
C=CCc1cccc2cc(C(=O)N3CCN(C(=O)c4ccco4)CC3)c(=O)oc12	?	.	13µM	.	.
COc1ccc(NS(=O)(=O)c2ccc(OCC(=O)N3CCOCC3)cc2)cc1Cl	.	.	.	.	.
O=C(CC1(O)C(=O)Nc2ccccc21)c1cccc(-n2cccc2)c1 (stereo not given)	?	.	1.46µM	.	.
Cc1cc(C)c(SSc2nnnn2-c2ccccc2)c(C)c1	/	.	/	/	/
COc1cccc(C2c3cc4c(cc3OC(C)(N3CCCC3)C2C)OCO4)c1O (stereo not given)	18µM	.	?	/	/
Cn1c(N)c(C(=O)/C=C/c2ccccc2)c(=O)[nH]c1=O	.	.	.	.	.
SMILES	SW480 rereplic	Integrin act MD	MCF10A rerep	AT treatment	Mito fusion yeast
O=C(CNC(=O)c1cccc(F)c1)N/N=C/c1cc(Br)ccc1OC(=O)/C=C/c1ccco1	5.2µM	.	.	.	?
COc1ccc(S(=O)(=O)NCc2ccccn2)cc1NC(=O)c1ccc(Cl)cc1	?	.	8.2µM	.	.
CCN1CCCC1CN(Cc1cc2ccc(C)cc2[nH]c1=O)C(=S)Nc1ccc(F)cc1 (stereo not given)	.	.	6.5µM	.	.
O=C(COC(=O)c1ccc(F)cc1)NCC1CCCCC1	.	.	.	.	/
Cc1cc(O)c2c(c1)OC1(C)CCC3C(C)(C)CCCC34COC2C14 (stereo not given)	.	/	?	/	/
COc1ccc(/C=C/C(=O)N2CCN(c3ccccc3)CC2)cc1S(=O)(=O)N1CCOCC1	.	.	.	.	.
N#CC1=C(N)Oc2c(ccc3cccnc23)C1c1ccccc1 (stereo not given)	5.2µM	.	15µM	.	.
COc1cc(Cl)c(CN2CCC(CCC(=O)NC3CC3)CC2)cc1OC	.	.	0.58µM	.	.
COc1ccc(C(=O)c2cc([N+](=O)[O-])ccc2N2CCN(C)CC2)cc1	?	.	8.2µM	.	.
Cc1cccc(CSc2nc(N)c(C#N)c(-c3cccs3)c2C#N)c1	.	.	.	.	13µM
CCCNC(=O)c1cccc(Cn2nc(C)c(Br)c2C)c1	.[9.22 µM]	.	.	.	.
Cc1ccc(NC(=O)C(=O)Nc2ccc(C)cn2)nc1	.	.	.	.	.
COC(=O)c1ccc(CSc2nnc3nc(C)cc(C)n23)cc1	.	.	.	.	.
Cc1nn(Cc2cccc(C(=O)NC34CC5CC(CC(C5)C3)C4)c2)c(C)c1Br	.	.	9.2µM	.	?
C=CCN(CC=C)S(=O)(=O)c1ccc(NC(=S)NC(=O)Cc2ccc(OC)cc2)cc1	.	.	.	.	.
COc1cc(CC(=O)Nc2ccc(S(=O)(=O)Nc3ncccn3)cc2)cc(OC)c1OC	.	.	.	.	.
Cc1ccc(C(=Cc2ccc([N+](=O)[O-])cc2)C(=O)O)cc1	/	.	/	/	/
O=C(N/N=C/C1=C(N2CCOCC2)C(=C\c2ccccc2)/CC1)Nc1ccccc1	?	.	?	.	.
CCn1c2ccccc2c2cc(C3N=C(N)Nc4nc5ccccc5n43)ccc21 (stereo not given)	.	.	21µM	.	.
CN(C)c1ccc(C2NC(=O)c3ccccc3N2)cc1 (stereo not given)	?	.	?	.	.
O=C(CN1C(=O)C(=O)N(Cc2ccccc2)C1=O)Nc1ccc(OC(F)F)cc1	.	.	.	.	.
CC(=O)c1cccc(NC(=O)Cn2nc(-c3ccc(Cl)cc3)ccc2=O)c1	.	.	0.58µM	.	.
S=C1NC=NC2N=CNC12 (stereo not given)	?	/	.	/	/
Cc1ccc(-c2noc(CC(=O)c3ccc([N+](=O)[O-])cc3)n2)cc1	.	.	.	/	/
Cc1ccc(Nc2c(-c3ccc(N4CCOCC4)cc3)nc3cnccn23)cc1	?	.	18.4µM	.	.
Cn1c(C(=O)NCC2CCCO2)cc2c(=O)n3ccccc3nc21 (stereo not given)	.	.	.	.	.
O=S(=O)(NC1CC1)c1ccc(S(=O)(=O)N2CCCC3(CCCCC3)C2)cc1	?	.	15µM	.	.
CN1CCN(C(=O)CCN2C(=O)/C(=C\c3ccc(F)cc3)SC2=S)CC1	?	.	?	.	/
O=C1C2C=CC=CC2=NC(=S)N1CCN1CCC(=C(c2ccc(F)cc2)c2ccc(F)cc2)CC1 (stereo not given)	/	/	/	/	5.8µM
O=C(COC(=O)c1cc(-c2cccnc2)nc2ccccc12)Nc1ccc(F)cc1F	.	.	.	.	.
